# Measurements taken from ChEMBL document CHEMBL1961873, “Compounds: GSK PKIS; Assays: Nanosyn kinase panel” (2012).
# Legend:
# [1] = target: Serine/threonine-protein kinase 4 (Homo sapiens) (UniProt Q13043); details: at 0.1 µM
# [2] = target: Serine/threonine-protein kinase 4 (Homo sapiens) (UniProt Q13043); details: at 1 µM
# [3] = target: Serine/threonine-protein kinase 3 (Homo sapiens) (UniProt Q13188); details: at 0.1 µM
# [4] = target: Serine/threonine-protein kinase 3 (Homo sapiens) (UniProt Q13188); details: at 1 µM
# [5] = target: Serine/threonine-protein kinase 26 (Homo sapiens) (UniProt Q9P289); details: at 0.1 µM
# [6] = target: Serine/threonine-protein kinase 26 (Homo sapiens) (UniProt Q9P289); details: at 1 µM
# [7] = target: Serine/threonine-protein kinase PAK 1 (Homo sapiens) (UniProt Q13153); details: at 0.1 µM
# [8] = target: Serine/threonine-protein kinase PAK 1 (Homo sapiens) (UniProt Q13153); details: at 1 µM
# [9] = target: Serine/threonine-protein kinase PAK 2 (Homo sapiens) (UniProt Q13177); details: at 0.1 µM
# [10] = target: Serine/threonine-protein kinase PAK 2 (Homo sapiens) (UniProt Q13177); details: at 1 µM
# [11] = target: Serine/threonine-protein kinase PAK 3 (Homo sapiens) (UniProt O75914); details: at 0.1 µM
# [12] = target: Serine/threonine-protein kinase PAK 3 (Homo sapiens) (UniProt O75914); details: at 1 µM
# [13] = target: Serine/threonine-protein kinase PAK 5 (Homo sapiens) (UniProt Q9P286); details: at 0.1 µM
# [14] = target: Serine/threonine-protein kinase PAK 5 (Homo sapiens) (UniProt Q9P286); details: at 1 µM
# [15] = target: Serine/threonine-protein kinase PAK 6 (Homo sapiens) (UniProt Q9NQU5); details: at 0.1 µM
# [16] = target: Serine/threonine-protein kinase PAK 6 (Homo sapiens) (UniProt Q9NQU5); details: at 1 µM
# [17] = test system: Tyrosine-protein kinase ABL1 (Homo sapiens), P00519 [E255K]; details: at 0.1 µM
# [18] = test system: Tyrosine-protein kinase ABL1 (Homo sapiens), P00519 [E255K]; details: at 1 µM
# [19] = test system: Tyrosine-protein kinase ABL1 (Homo sapiens), P00519 [H396P]; details: at 0.1 µM
# [20] = test system: Tyrosine-protein kinase ABL1 (Homo sapiens), P00519 [H396P]; details: at 1 µM
# [21] = test system: Tyrosine-protein kinase ABL1 (Homo sapiens), P00519 [M351T]; details: at 0.1 µM
# [22] = test system: Tyrosine-protein kinase ABL1 (Homo sapiens), P00519 [M351T]; details: at 1 µM
# [23] = test system: Tyrosine-protein kinase ABL1 (Homo sapiens), P00519 [Q252H]; details: at 0.1 µM
# [24] = test system: Tyrosine-protein kinase ABL1 (Homo sapiens), P00519 [Q252H]; details: at 1 µM
# [25] = test system: Tyrosine-protein kinase ABL1 (Homo sapiens), P00519 [T315I]; details: at 0.1 µM
# [26] = test system: Tyrosine-protein kinase ABL1 (Homo sapiens), P00519 [T315I]; details: at 1 µM
# [27] = test system: Tyrosine-protein kinase ABL1 (Homo sapiens), P00519 [Y253F]; details: at 0.1 µM
# [28] = test system: Tyrosine-protein kinase ABL1 (Homo sapiens), P00519 [Y253F]; details: at 1 µM
# [29] = target: Tyrosine-protein kinase ABL1 (Homo sapiens) (UniProt P00519); details: at 0.1 µM
# [30] = target: Tyrosine-protein kinase ABL1 (Homo sapiens) (UniProt P00519); details: at 1 µM
# [31] = target: ALK tyrosine kinase receptor (Homo sapiens) (UniProt Q9UM73); details: at 0.1 µM
# [32] = target: ALK tyrosine kinase receptor (Homo sapiens) (UniProt Q9UM73); details: at 1 µM
# [33] = target: Tyrosine-protein kinase ABL2 (Homo sapiens) (UniProt P42684); details: at 0.1 µM
# [34] = target: Tyrosine-protein kinase ABL2 (Homo sapiens) (UniProt P42684); details: at 1 µM
# [35] = target: Tyrosine-protein kinase receptor UFO (Homo sapiens) (UniProt P30530); details: at 0.1 µM
# [36] = target: Tyrosine-protein kinase receptor UFO (Homo sapiens) (UniProt P30530); details: at 1 µM
# [37] = target: Tyrosine-protein kinase Blk (Homo sapiens) (UniProt P51451); details: at 0.1 µM
# [38] = target: Tyrosine-protein kinase Blk (Homo sapiens) (UniProt P51451); details: at 1 µM
# [39] = target: Cytoplasmic tyrosine-protein kinase BMX (Homo sapiens) (UniProt P51813); details: at 0.1 µM
# [40] = target: Cytoplasmic tyrosine-protein kinase BMX (Homo sapiens) (UniProt P51813); details: at 1 µM
# [41] = target: Protein-tyrosine kinase 6 (Homo sapiens) (UniProt Q13882); details: at 0.1 µM
# [42] = target: Protein-tyrosine kinase 6 (Homo sapiens) (UniProt Q13882); details: at 1 µM
# [43] = target: Tyrosine-protein kinase BTK (Homo sapiens) (UniProt Q06187); details: at 0.1 µM
# [44] = target: Tyrosine-protein kinase BTK (Homo sapiens) (UniProt Q06187); details: at 1 µM
# [45] = target: Tyrosine-protein kinase CSK (Homo sapiens) (UniProt P41240); details: at 0.1 µM
# [46] = target: Tyrosine-protein kinase CSK (Homo sapiens) (UniProt P41240); details: at 1 µM
# [47] = target: Discoidin domain-containing receptor 2 (Homo sapiens) (UniProt Q16832); details: at 0.1 µM
# [48] = target: Discoidin domain-containing receptor 2 (Homo sapiens) (UniProt Q16832); details: at 1 µM
# [49] = target: Epidermal growth factor receptor (Homo sapiens) (UniProt P00533); details: at 0.1 µM
# [50] = target: Epidermal growth factor receptor (Homo sapiens) (UniProt P00533); details: at 1 µM
# [51] = test system: Epidermal growth factor receptor (Homo sapiens), P00533 [L858R]; details: at 0.1 µM
# [52] = test system: Epidermal growth factor receptor (Homo sapiens), P00533 [L858R]; details: at 1 µM
# [53] = test system: Epidermal growth factor receptor (Homo sapiens), P00533 [L861Q]; details: at 0.1 µM
# [54] = test system: Epidermal growth factor receptor (Homo sapiens), P00533 [L861Q]; details: at 1 µM
# [55] = test system: Epidermal growth factor receptor (Homo sapiens), P00533 [T790M]; details: at 0.1 µM
# [56] = test system: Epidermal growth factor receptor (Homo sapiens), P00533 [T790M]; details: at 1 µM
# Sequence of Protein-tyrosine kinase 6 (Homo sapiens) (Q13882 whole entry, looked up): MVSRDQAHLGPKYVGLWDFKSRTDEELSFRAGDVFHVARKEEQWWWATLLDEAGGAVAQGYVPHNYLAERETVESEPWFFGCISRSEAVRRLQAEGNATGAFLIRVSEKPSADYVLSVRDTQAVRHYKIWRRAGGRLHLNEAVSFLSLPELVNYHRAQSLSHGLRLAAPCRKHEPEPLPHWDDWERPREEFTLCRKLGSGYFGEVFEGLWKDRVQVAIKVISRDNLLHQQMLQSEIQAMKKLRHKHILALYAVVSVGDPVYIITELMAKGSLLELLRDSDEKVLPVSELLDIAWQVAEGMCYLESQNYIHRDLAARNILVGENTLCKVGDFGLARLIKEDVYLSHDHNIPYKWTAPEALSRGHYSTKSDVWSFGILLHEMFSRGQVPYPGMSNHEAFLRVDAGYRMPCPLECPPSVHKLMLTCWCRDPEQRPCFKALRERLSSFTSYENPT
# Sequence of Serine/threonine-protein kinase PAK 5 (Homo sapiens) (Q9P286 whole entry, looked up): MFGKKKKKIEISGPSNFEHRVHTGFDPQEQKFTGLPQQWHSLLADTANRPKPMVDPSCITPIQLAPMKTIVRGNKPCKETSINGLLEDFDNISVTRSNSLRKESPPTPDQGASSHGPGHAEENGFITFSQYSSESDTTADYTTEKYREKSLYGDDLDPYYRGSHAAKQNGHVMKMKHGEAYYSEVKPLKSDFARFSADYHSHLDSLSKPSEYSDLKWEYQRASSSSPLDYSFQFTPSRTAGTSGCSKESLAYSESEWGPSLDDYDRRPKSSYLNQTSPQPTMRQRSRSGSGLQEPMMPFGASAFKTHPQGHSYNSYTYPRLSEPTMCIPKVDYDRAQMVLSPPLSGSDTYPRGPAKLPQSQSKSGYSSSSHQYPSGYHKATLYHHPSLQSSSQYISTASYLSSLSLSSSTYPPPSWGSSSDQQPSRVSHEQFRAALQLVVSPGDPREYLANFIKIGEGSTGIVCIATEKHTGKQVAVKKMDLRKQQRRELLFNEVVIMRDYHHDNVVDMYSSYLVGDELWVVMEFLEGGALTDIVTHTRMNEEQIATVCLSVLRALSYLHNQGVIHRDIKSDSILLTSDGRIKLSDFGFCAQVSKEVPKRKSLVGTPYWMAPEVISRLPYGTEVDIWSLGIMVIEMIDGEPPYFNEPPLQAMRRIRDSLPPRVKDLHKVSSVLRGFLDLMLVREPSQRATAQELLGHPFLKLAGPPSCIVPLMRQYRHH
# Sequence of Serine/threonine-protein kinase 4 (Homo sapiens) (Q13043 whole entry): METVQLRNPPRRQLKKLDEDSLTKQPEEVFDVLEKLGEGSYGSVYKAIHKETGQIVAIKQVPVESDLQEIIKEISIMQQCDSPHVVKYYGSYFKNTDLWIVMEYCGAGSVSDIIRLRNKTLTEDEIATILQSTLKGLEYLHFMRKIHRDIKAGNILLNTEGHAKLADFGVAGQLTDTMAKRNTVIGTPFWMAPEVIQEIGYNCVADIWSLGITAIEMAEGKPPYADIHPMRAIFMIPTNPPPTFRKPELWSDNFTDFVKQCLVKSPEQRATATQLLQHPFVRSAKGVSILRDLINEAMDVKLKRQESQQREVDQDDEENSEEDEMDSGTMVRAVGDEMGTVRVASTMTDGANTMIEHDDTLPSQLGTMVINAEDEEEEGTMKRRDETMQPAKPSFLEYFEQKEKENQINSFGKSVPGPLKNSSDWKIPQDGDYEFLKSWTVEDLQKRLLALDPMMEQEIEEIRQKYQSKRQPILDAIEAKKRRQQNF
# Sequence of Cytoplasmic tyrosine-protein kinase BMX (Homo sapiens) (P51813 whole entry): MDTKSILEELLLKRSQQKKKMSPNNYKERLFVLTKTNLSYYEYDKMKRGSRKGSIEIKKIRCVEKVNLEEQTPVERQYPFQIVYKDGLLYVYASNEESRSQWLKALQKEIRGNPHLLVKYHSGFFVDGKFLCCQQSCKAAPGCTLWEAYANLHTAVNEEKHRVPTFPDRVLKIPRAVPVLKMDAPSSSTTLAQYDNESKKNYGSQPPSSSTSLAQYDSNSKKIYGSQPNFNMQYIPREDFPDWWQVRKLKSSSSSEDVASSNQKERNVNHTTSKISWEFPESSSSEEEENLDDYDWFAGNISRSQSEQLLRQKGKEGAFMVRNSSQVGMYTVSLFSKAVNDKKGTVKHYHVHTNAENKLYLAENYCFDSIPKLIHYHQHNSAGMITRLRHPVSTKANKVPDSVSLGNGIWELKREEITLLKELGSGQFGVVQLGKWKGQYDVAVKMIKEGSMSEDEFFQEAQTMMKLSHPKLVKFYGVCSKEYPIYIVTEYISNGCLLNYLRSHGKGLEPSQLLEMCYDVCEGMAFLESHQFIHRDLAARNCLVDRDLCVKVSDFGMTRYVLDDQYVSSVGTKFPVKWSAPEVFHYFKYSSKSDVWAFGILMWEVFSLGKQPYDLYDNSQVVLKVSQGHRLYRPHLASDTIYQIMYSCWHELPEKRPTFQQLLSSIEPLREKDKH
# Sequence of Tyrosine-protein kinase CSK (Homo sapiens) (P41240 2-450 limits assumed): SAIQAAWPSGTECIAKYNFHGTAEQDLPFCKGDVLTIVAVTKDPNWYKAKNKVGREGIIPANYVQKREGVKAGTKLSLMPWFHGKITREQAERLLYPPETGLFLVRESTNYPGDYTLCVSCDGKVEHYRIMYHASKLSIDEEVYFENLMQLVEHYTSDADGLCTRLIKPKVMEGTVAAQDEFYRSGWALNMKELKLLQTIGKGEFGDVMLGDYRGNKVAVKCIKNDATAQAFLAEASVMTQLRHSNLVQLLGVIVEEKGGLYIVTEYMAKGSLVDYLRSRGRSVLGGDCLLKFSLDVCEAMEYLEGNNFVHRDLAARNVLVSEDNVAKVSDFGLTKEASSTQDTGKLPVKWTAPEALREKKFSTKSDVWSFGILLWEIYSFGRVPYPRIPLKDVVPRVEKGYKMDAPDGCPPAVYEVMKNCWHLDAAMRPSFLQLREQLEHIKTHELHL
# Sequence of Serine/threonine-protein kinase PAK 6 (Homo sapiens) (Q9NQU5 whole entry, looked up): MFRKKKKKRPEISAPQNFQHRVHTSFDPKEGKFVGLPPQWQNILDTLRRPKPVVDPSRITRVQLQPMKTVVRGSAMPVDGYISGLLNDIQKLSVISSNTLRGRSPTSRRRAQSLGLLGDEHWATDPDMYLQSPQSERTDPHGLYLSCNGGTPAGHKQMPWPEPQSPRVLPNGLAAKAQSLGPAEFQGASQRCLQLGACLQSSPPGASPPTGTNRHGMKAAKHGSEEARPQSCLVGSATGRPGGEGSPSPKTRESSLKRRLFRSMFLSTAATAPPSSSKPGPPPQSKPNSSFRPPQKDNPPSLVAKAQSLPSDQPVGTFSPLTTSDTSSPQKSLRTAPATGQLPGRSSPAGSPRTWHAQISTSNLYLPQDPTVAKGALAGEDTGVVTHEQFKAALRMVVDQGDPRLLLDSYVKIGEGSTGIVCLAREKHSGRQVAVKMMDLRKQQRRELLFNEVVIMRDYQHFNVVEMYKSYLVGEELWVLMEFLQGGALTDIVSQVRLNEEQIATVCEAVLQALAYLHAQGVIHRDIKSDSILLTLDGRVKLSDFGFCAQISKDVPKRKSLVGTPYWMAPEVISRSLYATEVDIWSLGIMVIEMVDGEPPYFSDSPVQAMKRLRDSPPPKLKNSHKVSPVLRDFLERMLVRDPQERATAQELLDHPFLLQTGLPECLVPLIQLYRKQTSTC
# Sequence of Tyrosine-protein kinase BTK (Homo sapiens) (Q06187 whole entry): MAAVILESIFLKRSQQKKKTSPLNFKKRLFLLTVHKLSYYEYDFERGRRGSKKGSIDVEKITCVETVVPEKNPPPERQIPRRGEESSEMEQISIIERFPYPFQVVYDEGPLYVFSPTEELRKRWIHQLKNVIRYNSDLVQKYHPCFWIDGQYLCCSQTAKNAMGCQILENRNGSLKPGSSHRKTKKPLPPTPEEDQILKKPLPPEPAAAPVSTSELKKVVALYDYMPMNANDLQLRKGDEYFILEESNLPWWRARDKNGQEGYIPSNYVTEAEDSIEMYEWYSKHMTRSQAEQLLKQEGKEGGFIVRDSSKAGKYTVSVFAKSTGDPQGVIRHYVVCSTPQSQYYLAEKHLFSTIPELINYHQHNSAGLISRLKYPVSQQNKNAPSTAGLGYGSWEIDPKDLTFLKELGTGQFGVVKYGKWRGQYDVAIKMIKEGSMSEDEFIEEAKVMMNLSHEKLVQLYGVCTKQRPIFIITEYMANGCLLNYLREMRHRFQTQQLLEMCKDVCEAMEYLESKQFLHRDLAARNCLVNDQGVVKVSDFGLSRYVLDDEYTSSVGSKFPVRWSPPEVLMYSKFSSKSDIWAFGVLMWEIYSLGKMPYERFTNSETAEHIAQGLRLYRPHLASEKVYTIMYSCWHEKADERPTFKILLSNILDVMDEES
# Sequence of Serine/threonine-protein kinase PAK 3 (Homo sapiens) (O75914 whole entry, looked up): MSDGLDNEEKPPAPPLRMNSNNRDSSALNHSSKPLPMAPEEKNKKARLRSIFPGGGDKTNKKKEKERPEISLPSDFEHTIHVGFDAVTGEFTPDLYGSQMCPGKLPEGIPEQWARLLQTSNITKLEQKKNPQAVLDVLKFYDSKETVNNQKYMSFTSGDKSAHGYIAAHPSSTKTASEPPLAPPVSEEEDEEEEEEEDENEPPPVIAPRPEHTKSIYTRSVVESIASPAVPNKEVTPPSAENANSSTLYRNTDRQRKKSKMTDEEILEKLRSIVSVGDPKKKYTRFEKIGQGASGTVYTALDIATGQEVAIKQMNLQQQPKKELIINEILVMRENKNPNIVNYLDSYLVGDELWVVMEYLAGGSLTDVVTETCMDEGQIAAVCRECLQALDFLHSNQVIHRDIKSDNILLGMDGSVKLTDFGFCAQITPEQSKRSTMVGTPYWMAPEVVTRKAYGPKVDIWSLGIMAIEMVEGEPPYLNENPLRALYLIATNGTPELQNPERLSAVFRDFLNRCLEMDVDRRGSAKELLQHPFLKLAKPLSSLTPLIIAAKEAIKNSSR
compound,measurement,setting,value
CNC(=O)Oc1cc(C)c(/C=C/c2cncc(C(=O)NC)c2)c(C)c1,inhibition,[1],4.28%
same,inhibition,[2],7.77%
same,inhibition,[3],4.88%
same,inhibition,[4],4.5%
same,inhibition,[5],-0.01%
same,inhibition,[6],-0.02%
same,inhibition,[7],3.48%
same,inhibition,[8],5.41%
same,inhibition,[9],1.99%
same,inhibition,[10],1.98%
same,inhibition,[11],1.98%
same,inhibition,[12],3.68%
same,inhibition,[13],-4.59%
same,inhibition,[14],-1.52%
same,inhibition,[15],5.83%
same,inhibition,[16],-0.24%
same,inhibition,[17],7.72%
same,inhibition,[18],50.5%
same,inhibition,[19],17.9%
same,inhibition,[20],66.5%
same,inhibition,[21],18.4%
same,inhibition,[22],65%
same,inhibition,[23],14.5%
same,inhibition,[24],58.6%
same,inhibition,[25],1.76%
same,inhibition,[26],3.56%
same,inhibition,[27],23%
same,inhibition,[28],69.2%
same,inhibition,[29],12.9%
same,inhibition,[30],55.8%
same,inhibition,[31],2.46%
same,inhibition,[32],14.2%
same,inhibition,[33],9.35%
same,inhibition,[34],64.3%
same,inhibition,[35],-1.68%
same,inhibition,[36],1.31%
same,inhibition,[37],2.38%
same,inhibition,[38],17.7%
same,inhibition,[39],6.61%
same,inhibition,[40],48.2%
same,inhibition,[41],17.1%
same,inhibition,[42],66.2%
same,inhibition,[43],3.71%
same,inhibition,[44],7.17%
same,inhibition,[45],7.8%
same,inhibition,[46],23%
same,inhibition,[47],1.69%
same,inhibition,[48],4.31%
same,inhibition,[49],1.01%
same,inhibition,[50],3.7%
same,inhibition,[51],1.37%
same,inhibition,[52],18.1%
same,inhibition,[53],1.07%
same,inhibition,[54],2.38%
same,inhibition,[55],0.88%
same,inhibition,[56],0.02%
